Laboratory results as given in PubChem BioAssay AID1159580 (chemical genetic matrix, 2015).
Hit rate of the full screen: of about 5,500 compounds, about 2,000 (36%) were called active. Another 18% or so got no clear call; they are omitted. No stated cut-off is given here; in the data, active means normalized growth mostly below about 0.91 (no sharp cut-off); inconclusive means no clear call, values can overlap the other calls; inactive means mostly above about 0.92. The list shows a part of the results.

Experiment: chemical genetic growth profiling, strain panel (AID 1159580);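 further: tested at 20 µM; growth read once vehicle control cultures reached saturation at 30 °C; 1 = growth at the plate median or of vehicle wells; lower values mean less growth of the strain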
Conditions: S. cerevisiae deletion strains, growth OD
[1] = locus YHR030C, strain SLT2, hits give low values
[2] = locus YHR079C, strain IRE1, hits give low values
[3] = locus YJL095W, strain BCK1, hits give low values
[4] = locus YJR066W, strain TOR1, hits give low values
[5] = locus YLR113W, strain HOG1, hits give low values
[6] = locus YNL183C, strain NPR1, hits give low values
[7] = locus YOR231W, strain MKK1, hits give low values
[8] = locus YPL256C, strain CLN2, hits give low values

Measured: normalized growth

Cc1onc(-c2ccccc2Cl)c1-c1nc2ccccc2c(=O)o1
inactive: locus YAR019C, strain CDC15, hits give low values 0.97 | locus YBL105C, strain PKC1, hits give low values 0.975 | locus YBR135W, strain CKS1, hits give low values 0.975 | locus YBR136W, strain MEC1, hits give low values 0.973 | locus YBR160W, strain CDC28, hits give low values 0.971 | locus YDL017W, strain CDC7, hits give low values 0.969 | locus YDL028C, strain MPS1, hits give low values 0.979 | locus YDL101C, strain DUN1, hits give low values 0.963 | locus YDL108W, strain KIN28, hits give low values 0.97 | locus YDL132W, strain cdc53, hits give low values 0.975 | locus YDL214C, strain PRR2, hits give low values 0.968 | locus YDR052C, strain DBF4, hits give low values 0.969 | locus YDR054C, strain cdc34, hits give low values 0.964 | locus YDR226W, strain ADK1, hits give low values 0.97 | locus YDR477W, strain SNF1, hits give low values 0.962 | locus YER123W, strain YCK3, hits give low values 0.953 | locus YER133W, strain GLC7, hits give low values 0.984 | locus YFL009W, strain cdc4, hits give low values 0.974 | locus YFL029C, strain CAK1, hits give low values 0.956 | locus YFR003C, strain YPI1, hits give low values 0.972 | locus YFR019W, strain FAB1, hits give low values 0.979 | locus YFR028C, strain CDC14, hits give low values 0.973 | locus YGR040W, strain KSS1, hits give low values 0.96 | locus YGR052W, strain FMP48, hits give low values 1.03 | locus YGR092W, strain DBF2, hits give low values 0.983 | [1] 0.958 | [2] 0.936 | locus YHR082C, strain KSP1, hits give low values 0.991 | locus YHR205W, strain SCH9, hits give low values 0.932 | locus YIL147C, strain SLN1, hits give low values 0.969 | [3] 0.954 | locus YJL128C, strain PBS2, hits give low values 0.925 | locus YJL157C, strain FAR1, hits give low values 0.987 | locus YJR016C, strain ILV3, hits give low values 0.974 | locus YJR066W, strain TOR1 (second series), hits give low values 0.967 | [4] 0.978 | locus YKL048C, strain ELM1, hits give low values 0.947 | locus YKL067W, strain YNK1, hits give low values 0.961 | locus YKL101W, strain HSL1, hits give low values 0.939 | locus YKL193C, strain SDS22, hits give low values 0.969 | locus YKL203C, strain TOR2, hits give low values 1.02 | [5] 0.872 | locus YLR133W, strain CKI1, hits give low values 0.965 | locus YLR403W, strain SFP1, hits give low values 0.953 | locus YML070W, strain DAK1, hits give low values 0.956 | locus YMR001C, strain CDC5, hits give low values 0.974 | locus YMR205C, strain PFK2 (second series), hits give low values 0.955 | locus YMR277W, strain FCP1, hits give low values 0.987 | locus YNL006W, strain LST8, hits give low values 0.982 | locus YNL020C, strain ARK1, hits give low values 0.969 | locus YNL161W, strain CBK1, hits give low values 0.969 | [6] 0.96 | locus YNL207W, strain RIO2, hits give low values 0.97 | locus YNL222W, strain SSU72, hits give low values 0.975 | locus YNL307C, strain MCK1 (second series), hits give low values 0.987 | locus YOL078W, strain AVO1, hits give low values 0.976 | locus YOL136C, strain PFK27, hits give low values 0.958 | locus YOR061W, strain CKA2, hits give low values 0.961 | locus YOR119C, strain RIO1, hits give low values 0.983 | [7] 0.929 | locus YOR329C, strain SCD5, hits give low values 0.966 | locus YPL031C, strain PHO85, hits give low values 0.978 | locus YPL153C, strain RAD53, hits give low values 0.956 | locus YPL204W, strain HRR25, hits give low values 0.978 | locus YPL209C, strain IPL1, hits give low values 0.969 | [8] 0.882 | locus YPR025C, strain CCL1, hits give low values 0.975 | locus YPR106W, strain ISR1, hits give low values 0.96 | locus YPR111W, strain DBF20, hits give low values 0.963 | strain NNK1, hits give low values 0.958 | strain TSCII, hits give low values 0.968

COc1ccccc1OCC(O)CN1CCN(CC(=O)Nc2c(C)cccc2C)CC1 (stereo not drawn)
inactive: locus YAL013W, strain DEP1, hits give low values 0.996 | locus YAL021C, strain ccr4, hits give low values 0.991 | locus YAL026C, strain drs2, hits give low values 1.03 | locus YAL030W, strain snc1, hits give low values 1.01 | locus YAL040C, strain CLN3, hits give low values 1 | locus YBL061C, strain skt5, hits give low values 1.02 | locus YBR009C, strain hhf1, hits give low values 0.986 | locus YBR023C, strain chs3, hits give low values 1.03 | locus YBR171W, strain sec66, hits give low values 1.02 | locus YBR231C, strain swc5, hits give low values 0.991 | locus YBR279W, strain paf1, hits give low values 1.02 | locus YCL011C, strain gbp2, hits give low values 1.01 | locus YCL016C, strain dcc1, hits give low values 1.04 | locus YCL061C, strain MRC1 (second series), hits give low values 1 | locus YCL061C, strain MRC1, hits give low values 0.993 | locus YCL069W, strain vba3, hits give low values 1.02 | locus YCR088W, strain abp1, hits give low values 1.02 | locus YDL005C, strain med2, hits give low values 1 | locus YDL040C, strain nat1, hits give low values 1 | locus YDR001C, strain nth1, hits give low values 1 | locus YDR069C, strain doa4, hits give low values 0.991 | locus YDR137W, strain rgp1, hits give low values 1.06 | locus YDR159W, strain sac3, hits give low values 0.912 | locus YDR195W, strain ref2 0.993 | locus YDR297W, strain sur2, hits give low values 1 | locus YDR334W, strain swr1, hits give low values 1 | locus YDR335W, strain msn5, hits give low values 1.01 | locus YDR363W, strain ESC2, hits give low values 0.998 | locus YDR392W, strain spt3, hits give low values 0.942 | locus YEL003W, strain gim4, hits give low values 0.976 | locus YEL037C, strain rad23, hits give low values 1.01 | locus YEL061C, strain CIN8 (second series), hits give low values 0.997 | locus YER002W, strain NOP16, hits give low values 0.993 | locus YER015W, strain faa2, hits give low values 1.01 | locus YER016W, strain bim1, hits give low values 1.03 | locus YER111C, strain swi4, hits give low values 1.02 | locus YER155C, strain BEM2 (second series), hits give low values 0.957 | locus YFR010W, strain ubp6, hits give low values 0.97 | locus YGL167C, strain pmr1, hits give low values 0.989 | locus YGL173C, strain kem1, hits give low values 0.987 | locus YGL227W, strain vid30, hits give low values 1.02 | locus YGL240W, strain doc1, hits give low values 0.987 | locus YGL253W, strain hxk2, hits give low values 1.06 | locus YHR013C, strain ard1, hits give low values 1.03 | locus YHR027C, strain rpn1, hits give low values 0.988 | [1] 1.06 | [2] 1.05 | locus YHR142W, strain chs7, hits give low values 1.02 | locus YJL092W, strain hpr5, hits give low values 1 | locus YJL095W, strain BCK1 (second series), hits give low values 1.02 | [3] 1.02 | locus YJL115W, strain asf1, hits give low values 1 | locus YJL129C, strain trk1, hits give low values 1.03 | locus YJL154C, strain vps35, hits give low values 1 | locus YJL164C, strain tpk1, hits give low values 0.979 | locus YJL166W, strain qcr8, hits give low values 0.997 | [4] 0.977 | locus YJR075W, strain HOC1, hits give low values 1 | locus YKL160W, strain elf1, hits give low values 1.01 | locus YKR026C, strain gcn3, hits give low values 1 | locus YKR091W, strain srl3, hits give low values 1 | locus YLL001W, strain dnm1, hits give low values 0.964 | locus YLL026W, hits give low values 1.01 | locus YLL041C, strain sdh2, hits give low values 1.02 | locus YLR027C, strain aat2, hits give low values 1 | [5] 0.982 | locus YLR221C, strain rsa3, hits give low values 0.972 | locus YLR258W, strain gsy2, hits give low values 1.03 | locus YLR262C, strain YPT6 (second series), hits give low values 1.02 | locus YLR320W, strain mms22, hits give low values 0.937 | locus YLR342W, strain FKS1, hits give low values 1.02 | locus YLR357W, strain rsc2, hits give low values 0.99 | locus YLR370C, strain arc18, hits give low values 1.01 | locus YLR384C, strain iki3, hits give low values 0.997 | locus YML120C, strain ndi1, hits give low values 0.976 | locus YMR058W, strain fet3, hits give low values 1.01 | locus YMR125W, strain sto1, hits give low values 1.01 | locus YMR129W, hits give low values 0.988 | locus YMR205C, strain PFK2, hits give low values 1 | locus YMR231W, strain pep5, hits give low values 1 | locus YMR307W, strain GAS1, hits give low values 1.02 | locus YNL071W, strain lat1, hits give low values 1 | locus YNL153C, strain GIM3, hits give low values 1.06 | locus YNL175C, strain NOP13, hits give low values 1.01 | [6] 0.963 | locus YNL197C, strain WHI3, hits give low values 1.01 | locus YNL209W, strain ssb2, hits give low values 1.02 | locus YNL224C, strain SQS1, hits give low values 1.01 | locus YNL248C, strain rpa49, hits give low values 1.07 | locus YNL322C, strain KRE1 (second series), hits give low values 1.02 | locus YNR049C, strain mso1, hits give low values 1 | locus YOR001W, strain rrp6, hits give low values 0.924 | locus YOR070C, strain gyp1, hits give low values 1.01 | locus YOR080W, strain dia2, hits give low values 1.01 | locus YOR083W, strain WHI5 (second series), hits give low values 1.02 | locus YOR083W, strain WHI5, hits give low values 0.974 | locus YOR106W, strain vam3, hits give low values 1.04 | [7] 1.01 | locus YOR265W, strain rbl2, hits give low values 0.98 | locus YOR270C, strain vph1, hits give low values 0.991 | locus YOR290C, strain snf2, hits give low values 1.06 | locus YPL051W, strain arl3, hits give low values 1.04 | locus YPL078C, strain atp4, hits give low values 1.07 | locus YPL106C, strain sse1, hits give low values 1.1 | locus YPL240C, strain hsp82, hits give low values 1 | locus YPL241C, strain CIN2, hits give low values 1.01 | [8] 1.05
